From PubChem BioAssay (NCI)
This is part of a sample that, as a whole, favours compounds with a hit. Of some 83,000 tested, about 20% had one in any assay.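 Compound tested at a single concentration for 48 hours in 96-well plates; a percent growth value below 10 was scored as active.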 A number with no mark means an inactive call. Active and inactive are the calls of the source.

Legend:
Test in all cases: NCI-60 one-dose screen, 48 h (100 = growth as untreated, 0 = no growth, -100 = all killed)
Settings in all cases: 10 µM unless noted
[1] = system: SK-MEL-2 melanoma
[2] = system: EKVX NSCLC
[3] = system: SN12C renal
[4] = system: UO-31 renal
[5] = system: TK-10 renal
[6] = system: ACHN renal
[7] = system: CAKI-1 renal
[8] = system: A498 renal
[9] = system: CCRF-CEM leukemia
[10] = system: MOLT-4 leukemia

SMILES	growth [1]	growth [2]	growth [3]	growth [4]	growth [5]	growth [6]	growth [7]	growth [8]	growth [9]	growth [10]
CS(=O)(=O)c1ccc(-c2cnc3ccc(-c4cccc(S(C)(=O)=O)c4)nn23)cc1	48.3%	67.5%	46.8%	24.2%	40%	22.4%	23.2%	-15.6% (active)	18.4%	0.943% (active)
CC(=O)Oc1ccc(Nc2c3ccccc3nc3ccccc23)cc1	-30.7% (active)	24%	5.67% (active)	-16.4% (active)	3.64% (active)	-31.7% (active)	-32% (active)	-37.2% (active)	-8.66% (active)	1.46% (active)
CCCC(=O)Oc1ccc(/C(=C(/CC)Cc2ccccc2)c2ccc(OCCN3CCCC3)cc2)cc1	103%	81.4%	99.4%	66.5%	87.8%	87.3%	85.2%	71.9%	84.4%	51.6%
C/C(=C(/c1ccc(O)cc1)c1ccc(OCCN2CCCC2)cc1)c1ccccc1	63.1%	62.5%	72.4%	55.3%	79.6%	68.5%	65.1%	80.5%	60.7%	-1.64% (active)
CCCCN(CCCC)Cc1c(C)[nH]c2cc(OC)ccc2c1=O	110%	104%	104%	81.2%	104%	110%	99.1%	95.8%	95.8%	90.9%
CCN(CC)CCCNc1cc(OC)cc2nc3cc(Cl)ccc3nc12	3.9% (active)	0.555% (active)	13.1%	-86.7% (active)	-15.5% (active)	3.95% (active)	-78.7% (active)	14.3%	19.9%	-26.2% (active)
O=C(Cn1cc(CN2C(=O)c3ccccc3S2(=O)=O)nn1)Nc1ccc([N+](=O)[O-])cc1Cl	91.9%	103%	94.3%	82.7%	112%	95.3%	91.8%	103%	93.4%	96.5%
O=C(Cc1ccccc1)c1ccc(Cl)cc1	99%	87.4%	89%	111%	99.5%	103%	75.2%	90.9%	99.1%	84.2%
N#Cc1c2c(nc3n[nH]c(N)c13)CCCC2	109%	58.3%	105%	71.7%	128%	101%	95.5%	121%	8.03% (active)	90.7%
C/C(=C(/c1ccc(O)cc1)c1ccc(OCCN(C)C)cc1)c1ccccc1	92.3%	83.6%	84%	65%	81.5%	89.2%	84.9%	102%	94.3%	32.8%
COc1ccc(C/C(C)=C(\c2ccc(Cl)cc2)c2ccc(OCCN3CCCCCC3)cc2)cc1	90.5%	91.7%	78.3%	67.9%	90.3%	86.4%	84.1%	92.1%	61.6%	58.7%
Cc1cc(=O)oc2cc(Oc3nc(-c4cccs4)cn4c(-c5cccs5)cnc34)ccc12	69%	64%	73.8%	60.3%	53.9%	57.3%	67.8%	64.4%	94.6%	78.7%
CC1(C)CC(C(=O)OCCCCCCCCCCC[P+](c2ccccc2)(c2ccccc2)c2ccccc2)C(C)(C)N1O (stereo not given)	-45.8% (active)	-32.6% (active)	-36% (active)	-74.4% (active)	-72.1% (active)	109%	-57.9% (active)	-94.8% (active)	-32.8% (active)	-56.9% (active)
CN(CC(=O)N(Cc1ccc(C2CCCCC2)cc1)c1ccc(C(=O)NO)cc1)S(=O)(=O)c1c(F)c(F)c(F)c(F)c1F	81.2%	106%	86.1%	69.1%	87.4%	79.6%	87.4%	95.7%	41.9%	39.2%
C[C@H](CCC(=O)O)[C@H]1CC[C@H]2[C@@H]3CC[C@@H]4/C(=C\c5ccco5)C(=O)/C(=C\c5ccco5)C[C@]4(C)[C@H]3CC[C@]12C	73.2%	79.1%	56.3%	49.6%	109%	46.6%	55.6%	115%	0.613% (active)	0.809% (active)
Cc1nc2nc(N)nc(N)c2nc1C	86.5%	97.9%	93.1%	78.6%	95.4%	96.3%	92.3%	100%	98.5%	118%
Nc1cc(-c2nc3sccn3c2-c2ccnc(NCCCNS(=O)(=O)c3ccc(F)cc3)n2)ccc1F	60.4%	58.3%	48.9%	30.7%	98.3%	32.5%	29.7%	54.3%	21.2%	34%
Cc1ccc(-c2nc(/C=N/Nc3cc(C)nc4ccc(Br)cc34)c(C)o2)cc1	95.8%	2.6% (active)	-83.4% (active)	-98% (active)	-17.5% (active)	-85.1% (active)	-71.5% (active)	86.6%	-42.1% (active)	-34.7% (active)
Nc1ccc2c(c1)C(=O)NC2=O	117%	112%	94.9%	70.8%	118%	99.3%	99.6%	119%	-49.6% (active)	105%
O=C(O)c1c([N+](=O)[O-])cnc2ccccc12	102%	58.2%	97.2%	64.9%	102%	111%	98%	118%	127%	105%
CC(C)Oc1nc2c(c(=O)n(C)c(=O)n2C)n1C	107%	103%	108%	91.3%	95.3%	101%	100%	106%	95.3%	94.4%
CC(C)[C@H]1COC(=O)N1[C@@H]1C(=O)N([C@@H](CCC(=O)N2CCN(C3CCCC3)CC2)C(=O)N[C@@H]2CCCc3ccccc32)[C@@H]1/C=C/c1cccc(Br)c1	-7.94% (active)	48.2%	38%	31%	30.9%	48.9%	62.5%	0.642% (active)	32.8%	17.9%
COc1ccc(S(=O)(=O)NCCCNc2cc(-c3c(-c4cccc(OC)c4)nc4sccn34)ccn2)cc1	53.3%	48.4%	36%	18%	73.4%	33.2%	32%	36.7%	26.5%	19.2%
O=C1c2cccnc2C(=O)c2c1c(C(=O)OCCN1CCOCC1)c1ccccn21	7.23% (active)	13.1%	-30.4% (active)	-26.7% (active)	-6.05% (active)	7.94% (active)	14.4%	-30.4% (active)	8.9% (active)	-16.2% (active)
CN1CCN(Cc2ccc(NC(=O)c3[nH]ncc3Nc3ncnc4c3CCC4)cc2)CC1	13.6%	26%	6.07% (active)	6.53% (active)	2.4% (active)	-10.8% (active)	9.41% (active)	-21.7% (active)	11.1%	-2.96% (active)
CN1CCN(Cc2ccc(NC(=O)c3[nH]ncc3Nc3ccnc4ccsc34)cc2)CC1	64.9%	41.1%	21.3%	44.5%	58.6%	13.5%	59.3%	17%	11%	2.39% (active)
COCCCN=C(N)c1ccc(NC(=O)c2ccc(C(=O)Nc3ccc(C(N)=NCCCOC)cc3)cc2)cc1	102%	76.9%	95%	96.6%	113%	113%	95.2%	208%	108%	85.9%
